# Measurements: ChEMBL document CHEMBL4513216, “Probing the Open Global Health Chemical Diversity Library for Multistage-Active Starting Points for Next-Generation Antimalarials” (ACS Infect Dis, 2020)
# The whole screen tested about 69,000 compounds, of which about 8,600 (12%) showed an effect of 50% or more. The entries come from a sample that favours strong results as a whole.
# Test system: Plasmodium berghei
# Assay: Screen against P. berghei liver stage (PbLuc), transformed with Luciferase, at 10uM
# Assay type: functional, HepG2
# Conditions: tested at 10 uM
row,Structure (SMILES),INHIBITION [%]
1,Cc1ccc(CN2C[C@@H]3C[C@H](C(=O)NCc4cccnc4)[C@H](C2)O3)o1,39.3
2,CNC(=O)[C@@]12CCO[C@@H]1CCN(S(=O)(=O)c1ccc(C)cc1)C2,21.8
3,CC(C)(C)OC(=O)N1CCCN(Cc2ccon2)c2ccccc21,83.6
4,COc1cc2c(cc1OC)C(=O)C(Sc1nncn1C)C2 (stereo not given),6.67
5,N#Cc1cccc(N2CCC(CO)(CCc3ccccc3)CC2)n1,51.7
6,O=C(NCC(=O)N1CCCC1Cc1cccc(F)c1)c1ccccn1 (stereo not given),-6.51
7,Cc1cccc(CN2CCC3(CCCN(C(=O)c4ccsc4)C3)C2=O)n1 (stereo not given),12.6
8,Cc1nn(C)c(C)c1-c1nc2cc(S(=O)(=O)N3CCCC3)ccc2n1C,-28
9,CC(C)(C)OC(=O)N1CCCc2ccc(NCc3ccon3)cc21,55.4
10,COc1ccccc1CN1CCCCC1c1n[nH]cc1-c1cc(C)no1 (stereo not given),24.8
11,O=C(NC1CCc2c(ccc(=O)n2CC2CC2)C1)c1cscn1 (stereo not given),41.2
12,Cc1nc(CN2CCCC(C)(CO)C2)no1 (stereo not given),68.1
13,Cc1nccn1CCCNc1nccnc1C#N,12.9
14,Cc1nc(C)n(CC2CCCCN2c2ncnc3ccsc23)n1 (stereo not given),27.8
15,Cc1nc(CN2CCCN(CCCc3ccccc3)CC2)no1,-34.8
16,CC(C)(C)NC(=O)CN1CCCC(c2ccc(C(=O)O)cc2)C1 (stereo not given),26.9
17,CCOC(=O)CSc1nnc([C@@H](N)C(C)C)o1,2.49
18,Cc1ccc(CN2C[C@@H](N(C)C)[C@H]3OCCC[C@H]32)o1,-37.9
19,NC(=O)CC1CCN(C(=O)CCOc2ccc(Cl)cc2)CC1,23.2
20,Cc1nc(CN2CCCC(CCNS(C)(=O)=O)C2)c[nH]1 (stereo not given),-1.53
21,Cn1c(CN2CCN(CC3CCCO3)CC2)nc2ccccc21 (stereo not given),27.6
22,COCC1CN(S(=O)(=O)C2CC2)Cc2ncn(CC3CC3)c21 (stereo not given),51
23,CCN1CCOC(CNCc2ccccc2OCc2ccncc2)C1 (stereo not given),19.5
24,O=C([C@H]1C[C@H]2OCC[C@H]2N(CCc2ccccc2)C1)N1CCCCO1,-0.569
25,FC(F)Oc1ccc(CNCc2cc(Cl)c3c(c2)OCO3)cc1,24.6
26,COc1ccccc1CNC(=O)CNc1ccccc1C(C)=O,-33.4
27,CSCCCN1CCC(c2nnc(Cn3ccnc3)n2C2CC2)CC1,-79.3
28,N#Cc1cccnc1N1CCCN(C(=O)CCn2cccn2)CC1,29.2
29,CC(C)Oc1ccc(CNC(=O)NCc2ccncc2)cc1F,29.5
30,C[C@@H]1CN(C(=O)c2ccsc2)C[C@]12CCN(c1ccsc1)C2=O,35.3
